According to PubChem BioAssay AID931 (National Center for Advancing Translational Sciences (NCATS), 2007):
Results filed as inconclusive are left out. A number with no mark means an inactive call. The source made the active and inactive calls. Calls come from the whole dose curve; as a rule, active = well fitted cell-killing curve with a large enough effect; inconclusive = small, poorly fitted or top-dose-only effect; inactive = flat fitted curve, though single readings scatter.

Assay: Confirmation and Secondary Assay for Modulators of Hemoglobin Beta Chain Splicing at IVS2 654 locus: Cytotoxicity
Conditions: HBB IVS2-654 splicing reporter cells; series mostly up to 46.1 µM; activity change, negative = cytotoxicity: at the top concentration
Excerpt: NIH Chemical Genomics Center [NCGC]
NIH Molecular Libraries Screening Centers Network [MLSCN]
PI Name: Dr. Ryszard Kole
Modulation of Alternative Splicing as Therapy
Abnormal splicing is associated with a number of diseases, including cancer and genetic diseases such as cystic fibrosis, muscular dystrophy and beta-thalassemia. Alteration of disease associated splicing patterns provides a promising target for treatment. […] Mutations in the second intron of the b-globin gene at positions 654 or 705 are clinically relevant and cause mis-splicing which results in an out of frame gene product.
Examination of toxicity of select compounds in EGFP-654 HeLa Cells
HeLa cell lines were stably transfected with a construct in which the EGFP (enhanced green fluorescent protein) cDNA was interrupted by the second intron of the beta-globin gene (IVS2-654). The ISV2 intron contains mutations which cause mis-splicing of EGFP and premature termination of EGFP which results in a nonfluorescent protein product. […] Expression of the transgene was driven by the CMV promoter. Compounds, and related structures identified in the primary screen as potential splicing modulation were examined for their effects on cell toxicity in this follow up assay .
NCGC Assay Protocol Summary:
Toxicity Screening. Freshly thawed HeLa EGFP-654 cells were seeded in 5 ul of optimem media (Invitrogen) containing 2 % fetal calf serum (Hyclone) and 1x penicillin/streptomycin (Invitrogen) at a concentration of 500 cells per well in 1536-well plates. Cells were incubated overnight at 37C in 5% CO2. The next day, cells were treated with DMSO, 500 nM antisense ISV2 654 PNA control oligo, or library compound and allowed to grow at 37C in 5% CO2 for 2 days. Cells were treated with 5 ul/well of freshly prepared ATPlite (Perkin Elmer) and cells were allowed to lyse at room temperature for 5 minutes. Luminescence was captured on an Viewlux CCD imager (Perkin Elmer) using a 15 second integration time and cell death was measured by comparing compound treatments to DMSO treatment (no cell death).
Keywords: Thalassemia, beta-thalassemia, beta-globin, EGFP, ISV2 654, ISV2 705, SSO, PNA, antisense, splicing, ATPlite, toxicity, MLSMR, MLSCN, NIH Roadmap, qHTS, NCGC

Compound | Potency | activity change, negative = cytotoxicity
NC1=NC(S)C2N=CN=C2N1 (centres undefined) | 316 nM (active) | –
Nc1ncnc2c1nc(Br)n2C1OC(CO)C(O)C1O (centres undefined) | – | -26.4%
S=C1NC=NC2N=CNC12 (centres undefined) | 199 nM (active) | –
CSc1ncnc2c1ncn2C1OC(CO)C(O)C1O (centres undefined) | 794 nM (active) | –
Cn1cnc([N+](=O)[O-])c1Sc1ncnc2nc[nH]c12 | 316 nM (active) | –
OCC1OC(n2cnc3c(Cl)ncnc32)C(O)C1O (centres undefined) | – | -9.7%
Nc1ccn([C@H]2CC[C@@H](CO)O2)c(=O)n1 | – | 1.26%
Nc1ncn([C@@H]2O[C@H](CO)[C@@H](O)[C@H]2O)c(=O)n1 | 1260 nM (active) | –
O=c1[nH]c(=O)n(C2CC(O)C(CO)O2)cc1F (centres undefined) | – | -25%
Nc1ncnc2c1nc(Cl)n2C1OC(CO)C(O)C1O (centres undefined) | – | 6.51%
Nc1nc(=O)n(C2OC(CO)C(O)C2O)cc1Cl (centres undefined) | – | -10.6%
OCC1OC(n2cnc3c(=S)nc[nH]c32)C(O)C1O (centres undefined) | 3160 nM (active) | –
N=c1ccn2c(n1)O[C@@H]1[C@@H](O)[C@H](CO)O[C@H]12 | – | -14%
Nc1nc(Cl)nc2c1ncn2[C@H]1C[C@H](O)[C@@H](CO)O1 | – | -14.5%
